Source: PubChem BioAssay
D3 antag: D3 dopamine receptor (human) antagonism | P35462 | D3R cells, DiscoveRx beta-arrestin luminescence, antagonist mode; active compounds read low | max response, negative = inhibition, % | actives 2.5% (n = 360,000) | AID 652054; in the data active = max response below about -50%; inconclusive = no clear call, values can overlap the other calls; also: % is scaled to controls: 0 for no effect and ±100 for the full control effect
Target sequence (P35462 whole entry, looked up): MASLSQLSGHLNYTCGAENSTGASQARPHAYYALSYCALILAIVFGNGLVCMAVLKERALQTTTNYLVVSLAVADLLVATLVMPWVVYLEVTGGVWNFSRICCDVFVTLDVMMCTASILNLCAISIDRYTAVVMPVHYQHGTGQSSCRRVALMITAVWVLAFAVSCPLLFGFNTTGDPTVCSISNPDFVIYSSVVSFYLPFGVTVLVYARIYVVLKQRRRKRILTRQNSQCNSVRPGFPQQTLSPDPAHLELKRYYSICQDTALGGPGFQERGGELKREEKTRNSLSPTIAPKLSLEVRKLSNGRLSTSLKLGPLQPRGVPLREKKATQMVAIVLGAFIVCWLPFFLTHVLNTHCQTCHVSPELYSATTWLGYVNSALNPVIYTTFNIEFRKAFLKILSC
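Cells plated overnight at 1500 cells/well, then exposed to library compounds with dopamine controls for 90 minutes at 37 degrees C. DiscoveRx reagent added for 30–60 minutes at room temperature; luminescence read, quantitative HTS format.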
ATXN viability: viability counter-screen for ATXN expression inhibitors. S2 cells (HEK-293 line with an ATXN2-luciferase reporter) viability, CellTiter-Fluor protease fluorescence, 24 h. Potency, µM (top dose mostly 56.7 µM), most hits filed as cytotoxic. actives 0.49% (n = 400,000); also: potency is read from the fitted curve at half-maximal effect; nearly all actives have a fitted effect of over 40% in size
HepG2 tox-1: kills HepG2 cells in TGF-b inhibitor counter-screen; actives 0.76% (n = 410,000); Potency, µM (titrated, usually from 46.1 µM), without a hit: top-dose activity change, negative = cytotoxicity, hits mostly cytotoxic; HepG2 CAGA-GFP viability, ATP luminescence, 18 h; also: potency is read from the fitted curve at half-maximal effect
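CellTiter-Glo luminescence gave cytotoxicity after 18 hours at 37 degrees C. The cells were HepG2 CAGA-GFP in 1% FBS DMEM, stimulated with 500 pg/mL TGF-beta after compound addition. %Activity was normalised to no-cell wells (complete cell-killing) and DMSO (no toxicity), and curves were fitted and classified.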
TGFb SMAD3 inh: blocks TGF-b signaling | actives 1.2% (n = 410,000) | Potency, µM (highest dose often 46.1 µM), for inactives: top-dose activity, negative = inhibition, actives largely listed as inhibitors | HepG2 CAGA-GFP TGF-b/SMAD3 reporter, GFP fluorescence, 18 h; TGF-beta stimulated, 500 pg/mL final; also: potency is read from the fitted curve at half-maximal effect; % is scaled to controls: 0 for no effect and ±100 for the full control effect; nearly all actives have a fitted effect of over 65% in size
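Read-out: total well GFP (ex488/em500-530) summed from mean per-cell fluorescence. Cells: HEPG2 CAGA-GFP, 1% FBS DMEM, 18 h at 37 degrees C with 500 pg/mL final TGF-beta. Unstimulated wells served as the full-inhibition control; stimulated DMSO wells = 0%.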
DRD3 agonist: D3 dopamine receptor (human) agonism | D3R DiscoveRx beta-arrestin cells, luminescence, 90 min | actives 0.58% (n = 410,000) | max activation, % | AID 652048; in the data active = max activation above about 30%; also: 0% is about no effect
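Agonist-mode cell screen: cells plated at 1500/well and incubated overnight at 37 °C, then exposed to library compounds for 90 min at 37 °C. Detection reagent was added for 30–60 min at room temperature, and luminescence was read.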
ATXN2 expr inh: reduces ATXN2 reporter expression in HEK-293 cells; actives 0.72% (n = 360,000); HEK-293 ATXN2-luciferase reporter, luminescence, 24 h; Potency, µM (top dose mostly 57 µM), for the others: at the highest dose activity change, negative = inhibition, hits mostly inhibitors; AID 1745845; also: potency is read from the fitted curve at half-maximal effect; % is scaled to controls: 0 for no effect and ±100 for the full control effect; nearly all actives have a fitted effect of over 55% in size
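ATXN2-luciferase reporter cells (luciferase flanked by upstream and downstream ATXN2 gene portions) were treated 24 h at 37 °C with compounds at up to 57 uM. SteadyGlo luminescence gave expression; GF-AFC fluorescence gave viability.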
TGFb confirm: TGF-b pathway inhibition, cherry-pick retest; Potency, µM (series often up to 46.1 µM), inactives show at the highest dose activity, negative = inhibition, actives largely listed as inhibitors; AID 720534; actives 63% (n = 1,600); shares compounds with TGFb SMAD3 inh; HepG2 CAGA-GFP TGF-b reporter, GFP fluorescence, 18 h; cells stimulated with TGF-beta, 500 pg/mL; also: potency is read from the fitted curve at half-maximal effect; % is scaled to controls: 0 for no effect and ±100 for the full control effect; nearly all actives have a fitted effect of over 65% in size
HepG2 tox-2: toxic to HepG2 cells in TGF-b counterscreen | shares compounds with TGFb SMAD3 inh | HepG2 CAGA-GFP viability, ATP luminescence, 18 h; cells stimulated with TGF-beta, 500 pg/mL | Potency, µM (top dose mostly 46.1 µM), for inactives: top-dose activity, negative = cytotoxicity, most hits filed as inhibitors | actives 27% (n = 1,600) | AID 720535; also: potency is read from the fitted curve at half-maximal effect; % is scaled to controls: 0 for no effect and ±100 for the full control effect; nearly all actives have a fitted effect of over 70% in size
TGFb CCL64 inh: TGF-b inhibition, CCL64 orthogonal assay. shares compounds with TGFb SMAD3 inh. CCL64 CAGA-GFP reporter, TGF-b stimulated, GFP fluorescence, 18 h. Potency, µM (highest dose often 46.1 µM), inactives show top-dose activity, negative = inhibition, usual class: inhibitors. actives 41% (n = 1,600). AID 720536; also: potency is read from the fitted curve at half-maximal effect; nearly all actives have a fitted effect of over 65% in size
COP TGFb inh: validation of TGF-b inhibitors in HepG2 COP promoter reporter; AID 720537; HepG2 COP-GFP TGF-b reporter, GFP fluorescence, 18 h; cells stimulated by added recombinant TGF-beta; Potency, µM (titrated, usually from 46.1 µM), for inactives: top-dose activity, negative = inhibition, most hits filed as inhibitors; shares compounds with TGFb SMAD3 inh; actives 3% (n = 1,600); also: potency is read from the fitted curve at half-maximal effect; nearly all actives have a fitted effect of over 70% in size
Numbers without * were called inactive; i = inactive; ? = inconclusive; / = not tested or not shown. This is a sample that favours compounds with a hit; in the whole collection about 4.7% have one here. Unless noted, calls follow the shape of the dose curve; as a rule, active = well fitted curve in the direction sought with a large enough effect; inconclusive = small, poorly fitted or top-dose-only effect, or another doubt; inactive = no such curve, though single readings can be large; an effect the other way counts as inactive or inconclusive.

SMILES	D3 antag	ATXN viability	HepG2 tox-1	TGFb SMAD3 inh	DRD3 agonist	ATXN2 expr inh	TGFb confirm	HepG2 tox-2	TGFb CCL64 inh	COP TGFb inh
O=Cc1ccc(CS)cc1	/	/	-18.2%	-9.8%	/	/	/	/	/	/
C/C(=N\NC(=O)c1ccccc1-n1cccc1)c1ccccn1	?	2.82µM*	-35.9%	14.1µM*	-9.7	/	10.3µM*	?	?	21.2%
[O-][N+]12CCCc3cccc(c31)CCC2	/	/	-3.9%	-17.9%	/	/	/	/	/	/
O=C(CSc1ccc(C(F)(F)F)cn1)Nc1ccccc1	11.5	i	-6.2%	-2.5%	-6.7	-10.4%	/	/	/	/
CCCCNc1c(-c2ccc(OC)c(SC3CCCCC3)c2)nc2cc(C)ccn12	55.7	?	-50.4%	20µM*	9.7	?	?	?	16.4µM*	35.1%
Cc1ccccc1Cn1c(=O)n(CCC(=O)NCc2ccc3c(c2)OCO3)c(=O)c2ccccc21	-1.8	i	-5.6%	-4.7%	0.7	?	/	/	/	/
Cc1cccc(C(=O)N2CCC(=O)N(C(COCc3ccccc3)Cc3ccccc3)CC2)c1 (centres undefined)	-8.7	i	-7.5%	2.5%	-33.1	-20.9%	/	/	/	/
Oc1ccc(C[C@H]2CNC(=S)N2C[C@H]2CCCN2C[C@H](Cc2ccccc2)N2C[C@H](Cc3ccc(O)cc3)N(CC3CCCCCC3)C2=S)cc1	-26.8	20µM*	-111.9%	7.08µM*	-0.4	0.0%	23.1µM*	?	13µM*	50.9%
COc1cccc(-c2cnc3c(NC=O)cc(-c4ccc(S(C)(=O)=O)cc4)cn23)c1	121.6	i	-3.3%	1.78µM*	8.1	-20.6%	4.61µM*	-29.5%	2.06µM*	30.9%
Cc1ccc(OCC(=O)Nc2ccc(C(=O)OCc3cc(=O)n4nc(C5CC5)sc4n3)cc2)cc1	/	i	2.8%	0.0%	-5.7	8.2%	/	/	/	/
Cc1ccc(N2C(=O)CSC23C(=O)N(CC(=O)NCCc2ccccc2)c2ccccc23)cc1C (centres undefined)	/	i	-12.2%	-4.1%	-3.2	-16.6%	/	/	/	/
C[C@]12c3[nH]c4cc(-c5ccco5)ccc4c3CCN1C(=O)[C@@H](CC(=O)NCc1cccc(C(F)(F)F)c1)C[C@@H]2C(=O)N1CCCCC1	27.2	?	-28.3%	7.94µM*	-14.7	?	16.4µM*	?	?	54.9%
COc1cccc2c1C(=O)c1c(O)c3c(c(O)c1C2=O)CC(O)(C(C)=O)CC3OC1CC(N(C)C)C(O)C(C)O1 (centres undefined)	-26.7	?	-42.5%	0.794µM*	-8.6	?	0.259µM*	0.326µM*	1.03µM*	?
Cc1ccc(S(=O)(=O)Nc2cccc3cccnc23)cc1	-80.6*	?	-34.5%	3.98µM*	-11.7	5.62µM*	16.4µM*	-20.9%	8.2µM*	24.2%
O=C(CN1CCN(C(=O)C2CCN(C(=O)/C=C/c3ccccc3)CC2)CC1)Nc1ccc(F)cc1	11.4	i	-25.9%	-89.7%	5.6	6.7%	-23.5%	-0.8%	-1.7%	3.2%
Cc1ccc(S(=O)(=O)c2nc(-c3ccccc3Cl)oc2N2CCCCCC2)cc1	/	i	-6.5%	-7.7%	-8.2	-11.6%	/	/	/	/
Clc1ccc2c(NCc3ccccn3)ccnc2c1	43.9	i	-29.7%	12.6µM*	-2.6	-28.8%	2.06µM*	-26.0%	8.2µM*	-1.1%
CC(=O)Nc1cc(C(=O)NCc2ccc(C)cc2)ccc1S(=O)(=O)c1ccc(Cl)cc1	/	i	0.4%	-3.9%	7.2	2.3%	/	/	/	/
CCN(CC)C(=O)[C@H]1C[C@H](CC(=O)NCc2cccc(C(F)(F)F)c2)C(=O)N2CCc3c([nH]c4ccc(Cl)cc34)[C@]12C	-11.8	?	12.6µM*	10µM*	-12.7	?	?	?	25.9µM*	45.0%
COc1ccc(Cl)cc1NC(=O)CSc1nnc(Cc2ccc(C)cc2)c(=O)[nH]1	2.0	i	-16.4%	8.91µM*	6.6	4.6%	20.6µM*	?	-29.9%	35.2%
Cc1ccc(OCCNC(=O)[C@H]2O[C@@H](n3cnc4c(N)ncnc43)[C@H](O)[C@@H]2O)cc1C	86.6	i	-20.8%	?	-3.1	-27.7%	?	-9.9%	-1.8%	-20.4%
CCOc1ccc(NC(=O)CSc2ncc(-c3ccc(F)cc3)n2Cc2ccco2)cc1	1.3	i	-24.7%	15.8µM*	0.6	-23.8%	25.9µM*	?	?	38.7%
COc1ccc2cc(CNCCOCCOCCNCc3ccc4cc(OC)ccc4c3)ccc2c1	?	/	3.98µM*	3.16µM*	-1.9	?	-107.7%	20.6µM*	4.61µM*	?
Cc1ccc(NC(=O)C(C)c2ccc(-c3ccccc3)c(F)c2)cc1 (centres undefined)	45.8	i	-32.9%	10µM*	4.3	-25.8%	-10.1%	-13.5%	0.3%	-1.8%
CCOc1ccc(-c2cc(C)n3nc(C(=O)Nc4cc(Cl)ccc4O)cc3n2)cc1	/	i	-4.3%	1.3%	7.6	-1.3%	/	/	/	/
CCc1nnc(NC(=O)CSc2nc(-c3ccc(F)cc3)cc(-c3ccccc3)c2C#N)s1	-4.1	i	7.5%	11.4%	0.6	/	/	/	/	/
CCOc1ccccc1-n1c(CNc2ccc(F)cc2)nnc1SCC(=O)NCc1ccco1	-19.2	?	2.3%	8.91µM*	-2.1	0.1%	?	-2.1%	0.2%	3.5%
COc1cc(C)c(C(C)C)cc1S(=O)(=O)N1CCOCC1	16.0	i	-14.5%	-0.7%	5.2	3.5%	/	/	/	/
